How the values were obtained:
Assay type in all cases: functional
Plasmodium falciparum [1] = assay: GSK_TCMDC: Inhibition of Plasmodium falciparum 3D7 in whole red blood cells, using parasite LDH activity as an index of growth. Test compounds present at 2uM
Plasmodium falciparum [2] = assay: GSK_TCMDC: Inhibition of Plasmodium falciparum Dd2 in whole red blood cells, using parasite LDH activity as an index of growth. Test compounds present at 2uM
HepG2 = assay: GSK_TCMDC: Percent inhibition of human HepG2 cell line. Test compounds present at 10uM.

Row | SMILES | Inhibition (Plasmodium falciparum [1]) | Inhibition (Plasmodium falciparum [2]) | Inhibition (HepG2)
1 | CCN(CC)Cc1cccc(-c2cc3c(-c4ccc(C(=O)O)c(C(C)C)c4)ccnc3[nH]2)c1OC.O=C(O)C(F)(F)F | 99% | 99% | 57%
2 | Cc1cccc2nc(-c3ccc(-c4cccc(CNCC5CCCO5)c4)s3)[nH]c12.O=C(O)C(F)(F)F (stereo unspecified) | 93% | 11% | 26%
3 | CN1CCN(CCCN(Cc2ccc(-c3cccc(CNCc4ccc5c(c4)OCO5)c3)cc2)C(=O)NCCc2ccccc2)CC1.O=C(O)C(F)(F)F | 98% | 85% | 36%
4 | CCCN(CCC)C(C)CCC(C)Nc1c2ccc(Cl)cc2nc2ccc(OC)cc12.Cl (stereo unspecified) | 100% | 99% | 41%
5 | OC1(c2ccc(Br)cc2)CCN(C2CCN(Cc3ccccc3)CC2)CC1 | 100% | 18% | 8%
6 | O=C(NCCCN1CCOCC1)c1ccc(-c2cccc(NC(=O)c3ccc(Cl)c(Cl)c3)c2)cc1 | 100% | 68% | 3%
7 | COc1c(C2CCN(CCN3CCC(NC(=O)c4ccc(-c5ccc(C(F)(F)F)cc5)cc4)CC3)CC2)ccc2c1CCCC2 | 82% | 35% | 42%
8 | O=C(O)C(F)(F)F.O=C1OC2(CN1CC1CCN(Cc3ccc(O)cc3Cl)C1)c1ccccc1-c1ccccc12 (stereo unspecified) | 84% | 84% | 16%
9 | O=C(Nc1cccc(C(F)(F)F)c1)c1ccc(S(=O)(=O)NCC2CCCN2CC2CCCCC2)cc1.O=C(O)C(F)(F)F (stereo unspecified) | 98% | 3% | 14%
10 | O=C(Nc1ccccc1)N(Cc1ccccc1-c1cccc(CNCc2ccc3c(c2)OCO3)c1)C1CCN(Cc2ccccc2)CC1.O=C(O)C(F)(F)F | 100% | 64% | 35%
11 | O=C(/C=C/c1ccc(Cl)c(Cl)c1)NC1CCN(CCCNC(=O)c2cccc(Cl)c2)CC1.O=C(O)C(F)(F)F | 100% | 28% | 36%
12 | CC1CCN(c2nc(C(=O)Nc3cccc4c3CCCC4)c(C(C)C)s2)CC1.O=C(O)C(F)(F)F | 96% | 49% | 14%
13 | Br.CC1(C)NC(N)=NC(=N)N1OCCNCc1ccc(Cl)cc1 | 95% | 0% | 5%
14 | Cc1[nH]c(C)c([N+](=O)[O-])c(=O)c1-c1ccc(Oc2ccc(OC(F)(F)F)cc2)cc1 | 97% | 97% | 0%
15 | OCCOCn1cnc2cnc(N[C@H]3OC[C@H](O)[C@@H](O)[C@@H]3O)nc21 | 82% | 0% | 42%
16 | CN(CCCCCNC(=O)/C=C/c1ccc(Cl)c(Cl)c1)CCCCc1c[nH]c2ccccc12 | 90% | 15% | 17%
17 | O=C(O)C(F)(F)F.OCC1CCN(Cc2cccc(-c3ccc(-c4nc5cc(C(F)(F)F)ccc5[nH]4)s3)c2)CC1 | 99% | 90% | 0%
18 | Cc1n[nH]c2cc(Nc3nccc(Nc4ccc(Oc5ccccc5)cc4)n3)ccc12.Cl | 100% | 98% | 8%
19 | COc1cccc2cc(C(=O)N[C@@H](CC(C)C)C(=O)N[C@H](C=NN3CCOC3=O)CC(C)C)oc12 | 90% | 72% | 4%
20 | Cn1nccc1C(=O)NCCNCc1ccc(-c2cccc(-c3nc4ccccc4[nH]3)c2)cc1.O=C(O)C(F)(F)F | 100% | 87% | 35%
21 | CN1CCN(c2ccc(Nc3nccc(-c4cnn5ncccc45)n3)cc2Cl)CC1 | 95% | 92% | 65%
22 | Cc1cccc(C)c1N1CCN(C2CCC(NC(=O)/C=C/c3ccccc3)CC2)CC1 (stereo unspecified) | 83% | 34% | 38%
23 | Cc1ccc(Nc2cc(C)nn2-c2nc(C)cc(O)n2)cc1 | 97% | 95% | 54%
24 | COc1ccc(CCNCC(O)c2cccc(Br)c2)c(Cl)c1OC.Cl (stereo unspecified) | 87% | 70% | 18%
25 | COc1ccc(C2CC(c3cccs3)=NN2C(=O)c2ccco2)cc1OC (stereo unspecified) | 100% | 97% | 0%
26 | CCc1cn(C)c2c(N3CCCC3=O)cc(C(=O)N[C@@H](Cc3ccccc3)[C@H](O)CNCc3cccc(OC)c3)cc12 | 96% | 97% | 7%
27 | CC1(C)N=C(N)N=C(N)N1c1ccc2ccccc2c1.Cl | 95% | 0% | 48%

— ChEMBL document CHEMBL1157539, “Thousands of chemical starting points for antimalarial lead identification” (Nature, 2010)
